Data as given in PubChem BioAssay AID1159580 (chemical genetic matrix, 2015).
Several values for one entry are separate records, joined by “and”; a condition that tells them apart may be missing. Identical values can stand only once. Out of some 5,500 compounds screened, about 2,000 (36%) were called active. Roughly 18% stayed inconclusive and do not appear here. Rule as the data show it: active = normalized growth mostly below about 0.91 (no sharp cut-off); inconclusive = no clear call, values can overlap the other calls; inactive = mostly above about 0.92. The list shows a part of the results.

Test: chemical genetic growth profiling, strain panel (AID 1159580);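 also: tested at 20 µM; growth read once vehicle control cultures reached saturation at 30 °C; 1 = growth at the plate median or of vehicle wells; lower values mean less growth of the strain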
Conditions: growth OD

Measured: normalized growth

O=C(O)CCCCCCCC(=O)O
inactive: S. cerevisiae deletion strains, locus YKL009W, strain mrt4, active compounds read low 0.937 | S. cerevisiae deletion strains, locus YKL068W, active compounds read low 1.01 | S. cerevisiae deletion strains, locus YKL085W, strain MDH1 (second series), active compounds read low 1 | S. cerevisiae deletion strains, locus YKL085W, strain MDH1, active compounds read low 1 | S. cerevisiae deletion strains, locus YKL160W, strain elf1, active compounds read low 1.04 | S. cerevisiae deletion strains, locus YKL190W, strain CNB1, active compounds read low 0.992 | S. cerevisiae deletion strains, locus YKR001C, strain vps1, active compounds read low 0.981 | S. cerevisiae deletion strains, locus YKR026C, strain gcn3, active compounds read low 1.01 | S. cerevisiae deletion strains, locus YKR091W, strain srl3, active compounds read low 0.996 | S. cerevisiae deletion strains, locus YLL001W, strain dnm1, active compounds read low 1.02 | S. cerevisiae deletion strains, locus YLL026W, active compounds read low 0.995 | S. cerevisiae deletion strains, locus YLL041C, strain sdh2, active compounds read low 0.993 | S. cerevisiae deletion strains, locus YLR027C, strain aat2, active compounds read low 1.01 | S. cerevisiae deletion strains, locus YLR039C, strain RIC1, active compounds read low 0.999 | S. cerevisiae deletion strains, locus YLR058C, strain SHM2, active compounds read low 0.978 | S. cerevisiae deletion strains, locus YLR102C, strain apc9, active compounds read low 0.99 | S. cerevisiae deletion strains, locus YLR113W, strain HOG1, active compounds read low 0.966 | S. cerevisiae deletion strains, locus YLR221C, strain rsa3, active compounds read low 1.01 | S. cerevisiae deletion strains, locus YLR258W, strain gsy2, active compounds read low 1.02 | S. cerevisiae deletion strains, locus YLR262C, strain YPT6 (second series), active compounds read low 0.981 | S. cerevisiae deletion strains, locus YLR262C, strain YPT6, active compounds read low 0.949 | S. cerevisiae deletion strains, locus YLR268W, strain sec22, active compounds read low 1.01 | S. cerevisiae deletion strains, locus YLR320W, strain mms22, active compounds read low 1 | S. cerevisiae deletion strains, locus YLR330W, strain CHS5, active compounds read low 0.995 | S. cerevisiae deletion strains, locus YLR342W, strain FKS1 (second series), active compounds read low 1.03 | S. cerevisiae deletion strains, locus YLR342W, strain FKS1, active compounds read low 1.01 | S. cerevisiae deletion strains, locus YLR357W, strain rsc2, active compounds read low 1.05 | S. cerevisiae deletion strains, locus YLR370C, strain arc18, active compounds read low 1.01 | S. cerevisiae deletion strains, locus YLR371W, strain rom2, active compounds read low 0.991 | S. cerevisiae deletion strains, locus YLR384C, strain iki3, active compounds read low 0.994 | S. cerevisiae deletion strains, locus YLR418C, strain cdc73, active compounds read low 1.02 | S. cerevisiae deletion strains, locus YML016C, strain PPZ1, active compounds read low 0.991 | S. cerevisiae deletion strains, locus YML032C, strain rad52, active compounds read low 0.972 | S. cerevisiae deletion strains, locus YML120C, strain ndi1, active compounds read low 1 | S. cerevisiae deletion strains, locus YML124C, strain tub3, active compounds read low 0.991 | S. cerevisiae deletion strains, locus YMR058W, strain fet3, active compounds read low 1.01 | S. cerevisiae deletion strains, locus YMR078C, strain ctf18, active compounds read low 0.983 | S. cerevisiae deletion strains, locus YMR125W, strain sto1, active compounds read low 1.03 | S. cerevisiae deletion strains, locus YMR129W, active compounds read low 1.01 | S. cerevisiae deletion strains, locus YMR205C, strain PFK2, active compounds read low 1.02 | S. cerevisiae deletion strains, locus YMR223W, strain ubp8, active compounds read low 1 | S. cerevisiae deletion strains, locus YMR231W, strain pep5, active compounds read low 1.01 | S. cerevisiae deletion strains, locus YMR263W, strain SAP30, active compounds read low 0.984 and 1.01 | S. cerevisiae deletion strains, locus YMR307W, strain GAS1, active compounds read low 1.12 | S. cerevisiae deletion strains, locus YNL067W, strain RPL9B, active compounds read low 0.996 | S. cerevisiae deletion strains, locus YNL071W, strain lat1, active compounds read low 1 | S. cerevisiae deletion strains, locus YNL128W, strain TEP1, active compounds read low 0.976 | S. cerevisiae deletion strains, locus YNL153C, strain GIM3, active compounds read low 0.986 and 1.02 | S. cerevisiae deletion strains, locus YNL175C, strain NOP13, active compounds read low 1.01 | S. cerevisiae deletion strains, locus YNL183C, strain NPR1, active compounds read low 0.945 | S. cerevisiae deletion strains, locus YNL197C, strain WHI3, active compounds read low 1.01 | S. cerevisiae deletion strains, locus YNL209W, strain ssb2, active compounds read low 1 | S. cerevisiae deletion strains, locus YNL224C, strain SQS1, active compounds read low 1 | S. cerevisiae deletion strains, locus YNL233W, strain BNI4, active compounds read low 0.994 | S. cerevisiae deletion strains, locus YNL248C, strain rpa49, active compounds read low 1.04 | S. cerevisiae deletion strains, locus YNL250W, strain rad50, active compounds read low 0.988 | S. cerevisiae deletion strains, locus YNL271C, strain bni1, active compounds read low 0.992 | S. cerevisiae deletion strains, locus YNL298W, strain CLA4, active compounds read low 0.926 | S. cerevisiae deletion strains, locus YNL307C, strain MCK1, active compounds read low 0.992 | S. cerevisiae deletion strains, locus YNL322C, strain KRE1 (second series), active compounds read low 1.04 | S. cerevisiae deletion strains, locus YNL322C, strain KRE1, active compounds read low 0.992 | S. cerevisiae deletion strains, locus YNR049C, strain mso1, active compounds read low 1.01 | S. cerevisiae deletion strains, locus YNR052C, strain pop2, active compounds read low 0.974 | S. cerevisiae deletion strains, locus YOL006C, strain TOP1, active compounds read low 1.02 | S. cerevisiae deletion strains, locus YOL012C, strain htz1 0.954 | S. cerevisiae deletion strains, locus YOL147C, strain pex11, active compounds read low 1 | S. cerevisiae deletion strains, locus YOR001W, strain rrp6, active compounds read low 1 | S. cerevisiae deletion strains, locus YOR061W, strain CKA2, active compounds read low 0.973 | S. cerevisiae deletion strains, locus YOR069W, strain VPS5, active compounds read low 0.998 | S. cerevisiae deletion strains, locus YOR070C, strain gyp1, active compounds read low 1.02 | S. cerevisiae deletion strains, locus YOR080W, strain dia2, active compounds read low 1.01 | S. cerevisiae deletion strains, locus YOR083W, strain WHI5 (second series), active compounds read low 1.02 | S. cerevisiae deletion strains, locus YOR083W, strain WHI5, active compounds read low 1 | S. cerevisiae deletion strains, locus YOR106W, strain vam3, active compounds read low 1.03 | S. cerevisiae deletion strains, locus YOR136W, strain idh2, active compounds read low 0.962 | S. cerevisiae deletion strains, locus YOR144C, strain elg1, active compounds read low 0.993 | S. cerevisiae deletion strains, locus YOR184W, strain ser1, active compounds read low 0.988 | S. cerevisiae deletion strains, locus YOR231W, strain MKK1, active compounds read low 0.973 | S. cerevisiae deletion strains, locus YOR265W, strain rbl2, active compounds read low 1.01 | S. cerevisiae deletion strains, locus YOR270C, strain vph1, active compounds read low 1.1 | S. cerevisiae deletion strains, locus YOR290C, strain snf2, active compounds read low 1.04 | S. cerevisiae deletion strains, locus YOR316C, strain cot1, active compounds read low 0.985 | S. cerevisiae deletion strains, locus YPL051W, strain arl3, active compounds read low 1.02 | S. cerevisiae deletion strains, locus YPL055C, strain LGE1, active compounds read low 0.957 | S. cerevisiae deletion strains, locus YPL078C, strain atp4, active compounds read low 1.03 | S. cerevisiae deletion strains, locus YPL106C, strain sse1, active compounds read low 0.996 | S. cerevisiae deletion strains, locus YPL240C, strain hsp82, active compounds read low 1.01 | S. cerevisiae deletion strains, locus YPL241C, strain CIN2, active compounds read low 0.997 and 1.01 | S. cerevisiae deletion strains, locus YPL256C, strain CLN2, active compounds read low 0.988 | S. cerevisiae deletion strains, locus YPR119W, strain clb2, active compounds read low 0.987 | S. cerevisiae deletion strains, locus YPR141C, strain kar3, active compounds read low 1 | S. cerevisiae deletion strains, locus YPR163C, strain tif3, active compounds read low 0.987 | S. cerevisiae deletion strains, locus YPR167C, strain met16, active compounds read low 0.99 | S. cerevisiae deletion strains, strain wtn01, active compounds read low 0.983 | S. cerevisiae strains, strain wild type, active compounds read low 0.999
